Screening data as filed in PubChem BioAssay.
Most compounds without a hit are left out; they make up all but 10% or so of the library.
G9a inh = inhibitors of human histone lysine methyltransferase G9a. Q96KQ7. G9a H3K9 monomethylation, AlphaScreen, 2 h. Potency, µM (highest dose often 102 µM), hits mostly inhibitors. hit rate 8.8% among 350,000. AID 504332; note: nearly all actives have a fitted effect of over 75% in size
Target sequence (Q96KQ7 913-1193 limits assumed): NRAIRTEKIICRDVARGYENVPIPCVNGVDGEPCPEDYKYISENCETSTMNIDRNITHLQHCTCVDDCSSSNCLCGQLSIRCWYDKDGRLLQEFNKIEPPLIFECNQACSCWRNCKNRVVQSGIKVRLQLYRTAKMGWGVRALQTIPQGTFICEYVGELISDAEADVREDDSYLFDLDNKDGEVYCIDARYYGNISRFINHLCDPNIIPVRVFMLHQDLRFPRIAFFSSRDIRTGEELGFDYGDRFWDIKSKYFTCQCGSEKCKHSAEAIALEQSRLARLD
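Quantitative HTS format: methyltransferase activity on a biotin-tagged H3K9 peptide is measured by AlphaScreen, using a rabbit anti-monomethyl-H3K9 antibody with streptavidin donor and anti-IgG acceptor beads. Final levels are 20 nM enzyme, 500 nM peptide, 20 uM SAM; 2 h RT.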
HP1b chromo inh = HP1-beta chromodomain-methylated histone interaction inhibition; hit rate 0.56% among 390,000; P83916; AID 540317; AlphaScreen HP1-beta / biotin-H3K9me3 peptide binding; Potency, µM (series often up to 114 µM), most hits filed as inhibitors; note: nearly all actives have a fitted effect of over 70% in size
Target sequence (P83916 whole entry, looked up): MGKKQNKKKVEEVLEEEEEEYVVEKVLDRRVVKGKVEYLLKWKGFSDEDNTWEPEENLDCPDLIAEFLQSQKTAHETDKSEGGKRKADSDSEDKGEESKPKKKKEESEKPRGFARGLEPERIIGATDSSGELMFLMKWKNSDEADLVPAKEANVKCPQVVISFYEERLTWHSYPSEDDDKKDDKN
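Compound inhibition of the preformed complex between 50 nM HP1-beta and 50 nM biotinylated H3K9me3 peptide was read by AlphaScreen. Buffer was PBS pH 7.4 with 0.01% Tween-20. Incubations ran 30 min at room temperature, with 10 ug/mL donor/acceptor beads.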
BAZ2B inh = BAZ2B (human) inhibition; Q9UIF8; AlphaScreen BAZ2B-H3K14Ac peptide displacement; Potency, µM (top dose mostly 114 µM), usual class: inhibitors; hit rate 4.4% among 360,000; AID 504333; note: nearly all actives have a fitted effect of over 60% in size
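BAZ2B (50 nM) with biotin-H3(5-23)K14Ac peptide (50 nM) in PBS pH 7.4, 0.01% Tween-20, preformed 30 min, then compound 30 min at room temperature; top concentration 110uM. AlphaScreen streptavidin donor/nickel chelate acceptor beads (10 ug/mL final), 20 min dark, signal read.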
GLS inh = blocks human kidney-isoform glutaminase activity | hit rate 0.21% among 410,000 | Potency, µM (titrated, usually from 45.5 µM), most hits filed as inhibitors | GLS enzymatic activity, qHTS titration
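Assay buffer: 45 mM KH2PO4 pH 8.2, 0.02% Tween-20. hKGA acts on L-glutamine (1 mM solution added); product glutamate is reported by an oxidase/peroxidase Amplex Red coupling, with fluorescence taken at baseline and 30 min.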
JMJD2A Tudor inh = JMJD2A Tudor domain (human) inhibition; O75164; AlphaScreen JMJD2A-Tudor / H3K4me3 peptide binding; Potency, µM (titrated, usually from 114 µM), most hits filed as inhibitors; hit rate 4.4% among 390,000; note: nearly all actives have a fitted effect of over 50% in size
L3MBTL1 inh = blocks human L3MBTL1 | Potency, µM (top dose mostly 57.1 µM), most hits filed as inhibitors | Q9Y468 | hit rate 0.66% among 230,000 | AlphaScreen L3MBTL1–H3K9me1 peptide binding | AID 485360; note: nearly all actives have a fitted effect of over 60% in size
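First, the protein-peptide complex forms for 30 min at room temperature (L3MBTL1 50 nM, biotinylated H3K9me1 peptide 75 nM). Next, compounds are pin-transferred and incubated 30 min. Finally, AlphaScreen beads are added and read after 30 min.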
Hits are given with their value; 0 = inactive; ? = inconclusive; - = not tested or not shown; [ ] = remark or other dose. Calls come from the whole dose curve; as a rule, active = well fitted curve in the direction sought with a large enough effect; inconclusive = small, poorly fitted or top-dose-only effect, or another doubt; inactive = no such curve, though single readings can be large; an effect the other way counts as inactive or inconclusive.

SMILES	G9a inh	HP1b chromo inh	BAZ2B inh	GLS inh	JMJD2A Tudor inh	L3MBTL1 inh
Cc1ccc(C)c(CSc2ncccc2C(=O)O)c1	50.1µM	0	0	0	0	0
COc1ccc(-c2nc(=S)[nH][nH]2)cc1	1.8µM	79µM	0	0	2.5µM	0
OCCNc1nc(-c2cccs2)nc2ccccc12	-	0	-	-	0	-
CCCCNC(=O)c1cc2c(=O)n3cccc(C)c3nc2n1C	0	-	0	-	-	0
COc1ccc(CSCC(=O)N/N=C/c2ccc(OCC(=O)N3CCCCC3)cc2)cc1	0[2.33 µM]	0	?	0	0	-
COCCNC(=O)c1nn(-c2ccc(C)cc2)c(=O)n(C)c1=O	0	0	0	0	0	-
Fc1ccc(Nc2nc(N3CCOCC3)nc(N3CCOCC3)n2)cc1	45µM	0	?	0	?	-
O=C(NC(=S)Nc1cccc(S(=O)(=O)NC2=NCCC2)c1)c1cc(-c2ccco2)nc2ccccc12	39.8µM	?	?	0	0	?
Cc1cc(C)c2c(=O)cc(C(=O)Nc3ccc(C)c(Cl)c3)oc2c1	?	0	0	0	0	-
C=CCc1ccccc1OCc1nc2ccc(C)cc2[nH]1	0	0	0	0	0	-
CCNC(=O)NC(=O)COC(=O)c1ccccc1SCC(=O)NC(=O)NCC	44.7µM	?	0	?	?	0
Cn1cccc1/C=C1\SC(=S)N(NC(=O)c2ccc(F)cc2)C1=O	0	0	35µM	0	?	?
O=C(NC1C(=O)NNC1c1ccccc1)c1ccccc1 (stereo not given)	0	0	0	0	0	0
CCOC(=O)N1CCN(S(=O)(=O)c2ccc(C(=O)Nc3sc4c(c3C(N)=O)CCN(CC)C4)cc2)CC1	50µM	0	?	0	0	-
CC1OC(OC2C(Oc3c(-c4ccc(O)cc4)oc4cc(O)cc(O)c4c3=O)OC(COC3O[C@@H](C)[C@H](O)[C@@H](O)C3O)C(O)C2O)C(O)C(O)C1O (stereo not given in full)	0[12.7 µM]	0	0	0	0	0
Cc1cc2c(NC(=O)CC(C)(C)CC(=O)O)cccc2nn1	-	0	50.1µM	?	0	-
CCn1c(-c2ccc(N(C)C)cc2)nc2ccccc21	79µM	0	50µM	0	0	0
O=C(CSc1n[nH]c(=O)[nH]c1=O)c1ccccc1	?	0	?	0	0	0
O=C(O)Cc1sc(Nc2ccc(Cl)cc2)nc1-c1cccs1	?	0	?	?	0	0
CN(C)S(=O)(=O)Nc1ccc(-c2cn3ccsc3n2)cc1	0	0	0	0	0	-
COc1ccc2[nH]cc(CCNC(=O)c3cnn(-c4ccccc4Cl)c3C3CCN(C(=O)OC(C)(C)C)CC3)c2c1	?	0	?	0	?	-
CC(=O)/C(N=Nc1cc(C)ccc1O)=C(\C)O	?	0	0	0	0	0
COC(=O)C1=C[C@@H](C(=O)OC)C2C3=C(C(=O)[C@]2(CC(C)C)NC(=O)c2ccccc2)[C@H](C)n2c(=O)n(-c4ccccc4)c(=O)n2[C@@H]3C1 (stereo not given in full)	-	0	-	-	0	-
CCOc1ccc(CN2CCN(C(=O)c3ccco3)CC2)cc1	32µM	?	0	0	20µM	0
CCOC(=O)c1cc2c(ccn2C)n1CC(=O)N(Cc1ccccc1)c1ccccc1	28µM	0	32µM	0	25µM	?
SMILES	G9a inh	HP1b chromo inh	BAZ2B inh	GLS inh	JMJD2A Tudor inh	L3MBTL1 inh
COc1ccc(OC)c(NC(=O)CCCOc2cc(=O)n(C)c3ccccc23)c1	0	0	?	0	0	-
CC1CCN(C(=O)CCN2C(=O)/C(=C/c3cccs3)SC2=S)CC1	32µM	?	?	0	28µM	-
O=C(NCc1ccc(F)cc1)c1ccc(S(=O)(=O)N2CCCCC2)cc1	0[12.7 µM]	0	0	0	0	0
CCN(CCCNC(=O)COc1cc(=O)n(CC)c2ccccc12)c1ccccc1	11µM	0	?	0	?	0
CCOC(=O)c1nnsc1NC(=O)Nc1ccc(OC)cc1	40µM	0	?	0	0	0
CC(Sc1ccc2ccccc2n1)C(=O)O (stereo not given)	50µM	0	0	0	0	0
Cc1ccc(-c2nnc(Nc3ccc(O)cc3)c3ccccc23)cc1S(=O)(=O)N1CCCCC1	0	0	0	0	?	-
